RORgamma inh – inhibitors of mouse ROR gamma transcriptional activity | P51450 | hit rate 5.4% among 310,000 | Drosophila S2 Gal4-RORgamma UAS-luciferase reporter, 20 h | Potency, µM (top dose mostly 53.6 µM), for the others: at the top dose activity change, negative = inhibition, most hits filed as inhibitors | AID 2551; further: potency means the concentration at half of the fitted maximal effect; on the % scale 0 is the no-effect control and ±100 the full control effect; nearly all actives have a fitted effect of over 60% in size
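A Gal4/UAS one-hybrid system in insect cells: metallothionein-promoter Gal4–ROR gamma fusion plus Photinus luciferase reporter. Copper sulfate 700 uM final, 20 hr ambient incubation, luminescent detection after 10 min with reagent.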
MBNL1-CUG inh – blocks human MBNL1 binding to CUG repeat RNA; TR-FRET MBNL1-His/biotin-(CUG)12 binding, 665/545 ratio; Potency, µM (doses to about 57.5 µM), without a hit: top-dose activity change, negative = inhibition, usual class: inhibitors; hit rate 0.036% among 280,000; AID 2675; active means well fitted inhibition curve with a large enough effect in the signal ratio, with a control signal flat, not every such curve was filed as active; inconclusive means small, poorly fitted or top-dose-only effect, or effect the other way, or a change in a side signal; inactive means no such curve, though single readings can be large or run the other way; the % refers to the signal ratio; further: potency means the concentration at half of the fitted maximal effect; on the % scale 0 is the no-effect control and ±100 the full control effect
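TR-FRET between His-tagged MBNL1 and biotin-(CUG)12 RNA, detected with Tb anti-His antibody (0.055 ng/ul) and streptavidin-XL665 (5 nM), 60 min at room temperature. Compounds titrated 92 nM to 58 uM; 665/545 nm ratio normalized to buffer and complex controls.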
VP16 counter – inhibits Gal4-VP16 luciferase reporter, ROR gamma counter-screen | Potency, µM (series often up to 53.6 µM), without a hit: top-dose activity, negative = inhibition, most hits filed as inhibitors | Drosophila S2 Gal4-VP16 UAS-luciferase, luminescence, 20 h | hit rate 3.5% among 310,000;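 further: Gal4-VP16 expression switched on by copper sulfate through the metallothionein promoter; potency means the concentration at half of the fitted maximal effect; on the % scale 0 is the no-effect control and ±100 the full control effect; nearly all actives have a fitted effect of over 50% in size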
Six1-Eya2 inh – inhibitors of human Six1/Eya2 interaction; Q15475+O00167; AlphaScreen GST-Six1/His-Eya2 binding, biochemical; active compounds read low; activity change, % (test concentration not listed); hit rate 0.56% among 360,000; AID 651725; in the data active means activity change below about -65%; inconclusive means mostly about -30% to -63%; further: on the % scale 0 is the no-effect control and ±100 the full control effect
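Six1/Eya2 binding was read as AlphaScreen signal after compounds were pinned into GST-Six1 plus His-tagged Eya2 (5X stock 250/500 nM) in pH 8.0 Tris/NaCl/TCEP buffer, beads added, then incubated 1 h, 37 C, dark.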
CBFb RUNX1 block – blocks binding between human CBF-beta and RUNX1; AID 1477; Potency, µM (titrated, usually from 59.8 µM), for inactives: at the highest dose activity, negative = inhibition, usual class: inhibitors; AlphaScreen CBFb-His/RUNX1-biotin binding, biochemical; 230,000 tested, under 10 active; Q01196+Q13951; further: % of control where 0% means no effect
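Compounds were screened at multiple concentrations against a preformed CBF-beta(His)/RUNX1(biotin) complex (30 nM of each) for 15 min at room temperature, followed by 90 min with nickel and streptavidin beads and AlphaScreen reading.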
CtBP-E1A blk – blocks the CtBP interaction with E1A. AlphaScreen GST-E1A/His-CtBP binding, 1536-well; active compounds read low. activity change, % (test concentration not listed). hit rate 0.49% among 340,000. AID 651724; in the data active means activity change below about -65%; inconclusive means mostly about -30% to -63%; further: on the % scale 0 is the no-effect control and ±100 the full control effect
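Steps: dispense buffer (Tris pH 8.0, NaCl 300 mM, TCEP 1 mM, BSA, Tween 20); add 5X protein mix (GST-E1A, His-CtBP, 125 nM each); pin 23 nL compound; 2 h at 37 °C, dark; add 5X beads (50 ug/mL); 1 h; read.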
Starred values were filed as active, the others as inactive; ? = inconclusive; . = no result given; [ ] = another dose, or the depositor's remark. Compounds with a hit are over-represented: about 5.5% of the library has one in this group of screens. Unless noted, the call rests on the fitted dose curve; in most records, active means well fitted curve in the direction sought with a large enough effect; inconclusive means small, poorly fitted or top-dose-only effect, or another doubt; inactive means no such curve, though single readings can be large; an effect the other way counts as inactive or inconclusive.

SMILES	RORgamma inh	MBNL1-CUG inh	VP16 counter	Six1-Eya2 inh	CBFb RUNX1 block	CtBP-E1A blk
Cc1nn(-c2ccccc2)c2sc(-c3n[nH]c(=S)o3)cc12	2.8µM*	23%	-10%[0.365 µM]	?	15%	?
Cc1ccc(C(=O)NC(=S)NCc2ccccc2)cc1	10µM*	3%	13µM*	-15	.	.
O=C(CN(c1ccc(F)cc1)S(=O)(=O)c1ccccc1)NC1CC2CCC1C2 (configuration not stated)	2%	1%	-1%	1	.	-7
COCC(=O)N1CCC2(CCCN(C(=O)Nc3ccc(OC)cc3)C2)CC1	33%	.	3%	.	.	.
O=C(NCc1ccncc1)c1cc(S(=O)(=O)N2CCOCC2)c(Cl)cc1Cl	.	.	.	7	.	4
C/C(=N\Nc1ccc(C(=O)O)cc1)c1ccc2c(c1)Nc1ccccc1S2	13%	28%	-2%	-17	-11%	-8
O=C(c1cc(-c2ccccc2)nn1-c1ccccc1)N1CCN(S(=O)(=O)c2c(F)cccc2F)CC1	.	.	.	1	.	-6
COc1cc(C(=O)N/N=C/c2cc([N+](=O)[O-])cs2)cc(OC)c1OC	4µM*	?	?	?	-10%	-72*
Cc1ccccc1OCCn1cc(C(=S)N2CCN(C)CC2)c2ccccc21	13µM*	0%	-15%	?	-20%	-1
O=C(Cn1c(=S)[nH]c2ccccc21)c1ccccc1	10µM*	-3%	?	-1	2%	0
CSc1ccc(NC(=O)Nc2cc(C)ccn2)cc1	8.9µM*	-6%	?	5	-3%	-5
Nc1[nH]c(N=NC(=O)c2ccccc2)c2ccccc12	8.9µM*	?	?	6	4%	-3
C/C(CC(=O)Nc1ccc(C)c(Cl)c1)=N\NC(=O)C1CCCCC1	-23%	-5%	-23%	6	.	-3
COc1ccc(NC(=O)C2CCN(S(=O)(=O)c3ccc(N4CCCC4=O)cc3)CC2)c(OC)c1	?	-1%	?	6	.	4
COC(=O)CCCCC1SCC2NC(=O)NC21O (configuration not stated)	0%	0.71µM*	-1%	8	.	-7
CCc1cc(-c2nnn(-c3cc(C(C)C)ccc3C)c2CC)ccc1-c1cn(CCc2c[nH]c3ccccc23)nn1	.	.	.	-2	.	-1
C(=N\n1cnnc1)/c1cccc(Oc2ccccc2)c1	20%	5%	4%	4	5%	4
N[C@@H]1C(O)OC(CO)C(O)C1O (some centres not stated)	-14%	.	-2%	.	6%	.
CCCC1=NN(C(=O)Cc2ccc(OC)cc2)C(O)(C(F)(F)F)C1 (configuration not stated)	13µM*	7%	?	4	4%	0
Cn1nc(C(C)(C)C)cc1C(=O)NCc1cc(F)cc2c1OCOC2	?	.	3.5µM*	9	5%	.
CC1Cc2ccccc2N1C(=S)NC(=O)C1(C)CC1(Cl)Cl (configuration not stated)	0.63µM*	.	2.2µM*	5	-9%	-1
N/C(=N\c1nc2ccccc2o1)NC(=O)/C=C/c1ccccc1	-42%	.	-20%	12	5%	-1
CCC1CCCCN1C(=O)C1CC(c2cc(Cl)c(OC)cc2OC)=NO1 (configuration not stated)	19%	15%	5%	-4	5%	3
CC(=O)Nc1ccc(Nc2cc(C)nc3c(-c4ccc(Cl)cc4)c(C)nn23)cc1	11µM*	45%	7.1µM*	8	3%	4
NC(=O)C1CC(=O)N(c2ccc(OCc3ccccc3Cl)cc2)C1 (configuration not stated)	-1%	0%	-5%	2	4%	1
CC1(C)CC(=O)c2sc(NC(=O)CCS(=O)(=O)c3ccccc3)nc2C1	?	-2%	5.6µM*	2	21%	9
COc1cccc(-c2nnc(NC(=O)c3ccccc3Br)o2)c1	5µM*	-3%	3.2µM*	-17	-6%	-24
COc1cc(OC)cc(C(=O)NCc2ccc3[nH]c(C)cc3c2)c1	6%	1%	-23%	-10	15%	-2

Bioassay records (PubChem)
